The AC50 is the midpoint of the concentration-response curve, whichever way the signal moves.

Ten compounds from PubChem BioAssay (EPA / NIEHS) can be followed below.

Records with an inconclusive call do not appear. The source made the active and inactive calls. Rule for the calls: active = hit-call score of the fitted dose curve at least 0.9, where 1 is the maximum; inconclusive = response in the unintended direction; inactive = score below 0.9.

A short description of assay [1]: Tanguay_ZF_120hpf_ActivityScore_legacy: (Legacy) Oregon State University Tanguay Lab 120 Hour Post-fertilization zebrafish Assay Score for Activity (AID 2283742).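 For AC50: dechorionated Tropical 5D wild-type zebrafish embryos held singly per well; static exposure from 6 hpf until 120 hpf at 28 °C.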 The essentials:
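Embryos are staged, enzymatically dechorionated at 4 hpf, placed individually at 6 hpf, then held in test chemical (0.64% DMSO) at 28C until 120 hpf. Mortality and malformations are scored by brightfield, with non-mortality endpoints skipped for dead embryos.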

Assay [2] can be described thus: ACEA_AR_agonist_AUC_viability: ACEA Biosciences xCELLigence Real-Time Cell Analysis on Androgen Receptor Agonism for Viability (AID 2283775).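 For AC50: viability read 80 hours after compound addition.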 Summed up: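 Read-out is area under the impedance curve at 80 h post-dose in 22Rv1 cells, with DMSO as baseline and signal loss taken as reduced viability. Compounds ran in duplicate from 100 uM final.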
Assay [3] can be described thus: ACEA_AR_antagonist_AUC_viability: ACEA Biosciences xCELLigence Real-Time Cell Analysis on Androgen Receptor Antagonism for Viability (AID 2283776).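 Note: 22Rv1 human prostate cancer cells growing on impedance electrode plates; area under impedance growth curve at 80 h after dosing as viability; hits lower the growth signal relative to DMSO meaning cytotoxicity.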 The essentials:
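Real-time electrical impedance tracks 22Rv1 proliferation after continuous compound exposure (top 100 uM final, 1:4 steps, 8 concentrations). The 80 h area-under-curve serves as the cytotoxicity readout relative to DMSO.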

`CCCCCCCCCCCCCCCCO`: the compound was called inactive in assay [1], in assay [2] and in assay [3].
With `NCCOCCOCCN`, the call in assay [1], in assay [2] and in assay [3] was inactive.
Consider `O=NO`, for which the compound was classed as inactive in assay [1] and in assay [3].
With `CCCCCCC(CCCCCCCCCCC(=O)OCC(COC(C)=O)OC(C)=O)OC(C)=O` (stereo unspecified), the call in assay [2] and in assay [3] was inactive.
On to `CSc1ccc(Oc2ccc(S(N)(=O)=O)cc2CN(C)C)cc1C`, for which the figures for the AC50 in assay [1], in assay [2] and in assay [3] were 22.8 µM (active), 65.2 µM (active) and 50 µM (active), respectively.
As for `CN(C)C(=O)NC1(c2ccccc2)CCN(CC[C@@]2(c3ccc(F)c(F)c3)CN(C(=O)c3ccccc3)CCO2)CC1`, the call in assay [1] and in assay [3] was inactive. In assay [2], the AC50 is 47 µM (active).
With `CCCCC(CC)CO` (stereo unspecified), the call in assay [1] and in assay [3] was inactive.
As for `CC(C)COC(=O)CCCCC(=O)OCC(C)C`, the outcome in assay [1], in assay [2] and in assay [3] was inactive.
For the compound `O=C(Oc1ccccc1)c1cccc(C(=O)Oc2ccccc2)c1`, the compound was classed as inactive in assay [1] and in assay [3].
For `COc1ccc(OC(F)(F)F)cc1CN[C@H]1CCCN[C@H]1c1ccccc1`, the results for the AC50 in assay [1], in assay [2] and in assay [3] were 17.9 µM (active), 65.5 µM (active) and 67 µM (active), respectively.
